Measured values published in PubChem BioAssay (NCI).
The panel holds about 83,000 compounds, 20% with a hit somewhere; the sample as a whole holds those more often.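 Cells were grown in 96-well plates and exposed to the test compound at a single concentration for 48 hours; results are reported as percent growth, with values below 10 considered active.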 Activity calls are given as the source filed them.

Assays:
Experiment in all cases: NCI-60 one-dose screen, 48 h (100 = growth as untreated, 0 = no growth, -100 = all killed)
Conditions in all cases: 10 µM unless noted
NCI-H23 lung = tested on: NCI-H23 lung
NCI-H322M lung = tested on: NCI-H322M lung
HOP-62 NSCLC = tested on: HOP-62 NSCLC
NCI-H460 lung = tested on: NCI-H460 lung
HOP-92 NSCLC = tested on: HOP-92 NSCLC
NCI-H522 lung = tested on: NCI-H522 lung
A549/ATCC NSCLC = tested on: A549/ATCC NSCLC
786-0 renal = tested on: 786-0 renal
COLO 205 colon = tested on: COLO 205 colon
DU-145 prostate = tested on: DU-145 prostate
K-562 leukemia = tested on: K-562 leukemia
MALME-3M melanoma = tested on: MALME-3M melanoma
MDA-MB-231 breast = tested on: MDA-MB-231 breast
RXF 393 renal = tested on: RXF 393 renal
SF-268 CNS = tested on: SF-268 CNS
SF-295 CNS = tested on: SF-295 CNS
SF-539 CNS = tested on: SF-539 CNS
UACC-257 melanoma = tested on: UACC-257 melanoma
M14 melanoma = tested on: M14 melanoma

Measured: growth

O=C1Nc2ccccc2/C1=C/c1cn(C[C@@H](O)Cn2c3ccccc3c(=O)c3ccccc32)c2ccccc12
inactive: NCI-H23 lung 84.1% | NCI-H322M lung 75.9% | HOP-62 NSCLC 62.2% | NCI-H460 lung 74.3% | HOP-92 NSCLC 52.9% | NCI-H522 lung 55.5% | A549/ATCC NSCLC 71.6% | 786-0 renal 86.4% | COLO 205 colon 84.1% | DU-145 prostate 105% | K-562 leukemia 68.4% | MALME-3M melanoma 81.3% | MDA-MB-231 breast 50.2% | RXF 393 renal 76.8% | SF-268 CNS 72.8% | SF-295 CNS 81.6% | SF-539 CNS 84.7% | UACC-257 melanoma 100% | M14 melanoma 69.7%

CCN=C1C=CC(=C(c2ccc(N(C)C)cc2)c2ccc(N(C)C)cc2)c2ccccc21
active: NCI-H23 lung -5.87% | NCI-H322M lung -30.1% | NCI-H460 lung -36.8% | HOP-92 NSCLC -21.5% | NCI-H522 lung -36.8% | A549/ATCC NSCLC 1.14% | 786-0 renal -11% | COLO 205 colon -79% | DU-145 prostate 1.96% | MALME-3M melanoma -48.4% | MDA-MB-231 breast -12% | RXF 393 renal -29.2% | SF-268 CNS -8.78% | SF-295 CNS -37.5% | SF-539 CNS -57.4% | UACC-257 melanoma -10.1% | M14 melanoma -42.2%
inactive: K-562 leukemia 10.9%

CC[C@]12C=CCN3CC[C@@]4(c5ccc(OC)cc5N(C)[C@H]4[C@@](O)(C(=O)OC)[C@@H]1OC(=O)CCCN1CCOCC1)[C@@H]32
inactive: NCI-H23 lung 106% | NCI-H322M lung 106% | HOP-62 NSCLC 99.1% | NCI-H460 lung 111% | HOP-92 NSCLC 94.5% | NCI-H522 lung 100% | A549/ATCC NSCLC 101% | 786-0 renal 96.9% | COLO 205 colon 108% | DU-145 prostate 106% | K-562 leukemia 100% | MALME-3M melanoma 110% | MDA-MB-231 breast 115% | RXF 393 renal 114% | SF-268 CNS 98.6% | SF-295 CNS 104% | SF-539 CNS 106% | UACC-257 melanoma 104% | M14 melanoma 103%

O=C(Nc1ccccc1O)c1ccccc1Nc1ccnc(C(F)(F)F)c1
inactive: NCI-H23 lung 94.5% | NCI-H322M lung 114% | HOP-62 NSCLC 99.5% | NCI-H460 lung 97.3% | HOP-92 NSCLC 88% | NCI-H522 lung 83.9% | A549/ATCC NSCLC 114% | 786-0 renal 104% | COLO 205 colon 148% | DU-145 prostate 104% | K-562 leukemia 86.2% | MALME-3M melanoma 112% | MDA-MB-231 breast 82.5% | RXF 393 renal 108% | SF-268 CNS 113% | SF-295 CNS 107% | SF-539 CNS 89.1% | UACC-257 melanoma 106% | M14 melanoma 98.6%

CCCCCCCCCCCCCCCCOC(=O)c1c(C)[nH]c(/C=C2\N=C(c3ccc[nH]3)C=C2OC)c1C
active: HOP-92 NSCLC -12.6% | M14 melanoma -17.1%
inactive: NCI-H23 lung 48.8% | NCI-H322M lung 82.7% | HOP-62 NSCLC 54.2% | NCI-H460 lung 13.3% | NCI-H522 lung 27.1% | A549/ATCC NSCLC 11% | 786-0 renal 11.3% | COLO 205 colon 33.6% | DU-145 prostate 49.3% | K-562 leukemia 38.3% | MALME-3M melanoma 68.4% | MDA-MB-231 breast 46.6% | RXF 393 renal 32% | SF-268 CNS 69.6% | SF-295 CNS 68.7% | SF-539 CNS 63.6% | UACC-257 melanoma 86.1%

O=C1OCC2=C1C(c1cccc(F)c1)c1cc3c(cc1N2CCO)OCO3 (stereo not given)
inactive: NCI-H23 lung 33.4% | NCI-H322M lung 51.2% | HOP-62 NSCLC 32% | NCI-H460 lung 14.2% | HOP-92 NSCLC 34.6% | NCI-H522 lung 12.5% | A549/ATCC NSCLC 43% | 786-0 renal 24.5% | DU-145 prostate 30.5% | MALME-3M melanoma 52.7% | MDA-MB-231 breast 49.9% | RXF 393 renal 32.6% | SF-268 CNS 38.7% | UACC-257 melanoma 75.5% | M14 melanoma 12.6%
active: COLO 205 colon 7.08% | K-562 leukemia 9.79% | SF-295 CNS 1.9% | SF-539 CNS 2.82%

COc1cc2cc(NCc3ccc(OC(F)F)cc3)nc(C)c2cc1OC
inactive: NCI-H23 lung 45.1% | NCI-H322M lung 53.4% | HOP-62 NSCLC 58.7% | NCI-H460 lung 57.2% | HOP-92 NSCLC 63% | NCI-H522 lung 45.3% | A549/ATCC NSCLC 72.1% | 786-0 renal 61.8% | COLO 205 colon 65.7% | DU-145 prostate 75.8% | K-562 leukemia 34% | MALME-3M melanoma 72.4% | MDA-MB-231 breast 62.6% | RXF 393 renal 67.1% | SF-268 CNS 73.2% | SF-295 CNS 35% | SF-539 CNS 69.1% | UACC-257 melanoma 87.5% | M14 melanoma 63.9%

O=C1Nc2ccc(F)cc2/C1=C\c1nc(-c2ccccc2F)n2ccccc12
inactive: NCI-H23 lung 75.9% | NCI-H322M lung 91.7% | NCI-H460 lung 50.5% | HOP-92 NSCLC 79.8% | NCI-H522 lung 52.1% | A549/ATCC NSCLC 86.1% | 786-0 renal 105% | COLO 205 colon 93% | K-562 leukemia 102% | MALME-3M melanoma 83.3% | MDA-MB-231 breast 98.5% | RXF 393 renal 84.5% | SF-268 CNS 85.1% | SF-295 CNS 104% | SF-539 CNS 64.7% | UACC-257 melanoma 96.2% | M14 melanoma 97%
active: DU-145 prostate -7.63%

N=C(N)SCc1cccc2c(CSC(=N)N)cccc12
inactive: NCI-H23 lung 99.2% | NCI-H322M lung 90.7% | HOP-62 NSCLC 95.1% | NCI-H460 lung 103% | HOP-92 NSCLC 83.8% | NCI-H522 lung 104% | A549/ATCC NSCLC 96.6% | 786-0 renal 99.3% | COLO 205 colon 108% | DU-145 prostate 107% | K-562 leukemia 103% | MALME-3M melanoma 102% | MDA-MB-231 breast 98.6% | RXF 393 renal 113% | SF-268 CNS 97.2% | SF-295 CNS 113% | SF-539 CNS 100% | UACC-257 melanoma 95.9% | M14 melanoma 105%

CCCCc1oc2ccccc2c1C(=O)c1ccc(O)cc1
inactive: HOP-62 NSCLC 79.3% | NCI-H460 lung 84.4% | HOP-92 NSCLC 68.2% | NCI-H522 lung 66.7% | A549/ATCC NSCLC 76.6% | 786-0 renal 79.5% | COLO 205 colon 118% | DU-145 prostate 101% | K-562 leukemia 37.8% | MALME-3M melanoma 85.4% | MDA-MB-231 breast 79.1% | RXF 393 renal 72.7% | SF-268 CNS 94.2% | SF-295 CNS 175% | SF-539 CNS 82.5% | UACC-257 melanoma 76.8% | M14 melanoma 92.2%
active: NCI-H23 lung -5.52%

CCCCCCCCNc1cc2c3c(c1)CCCN3CCC2
active: NCI-H23 lung -9.97% | HOP-92 NSCLC -5.51% | NCI-H522 lung -28.4% | COLO 205 colon 3.21% | DU-145 prostate -2.64% | MDA-MB-231 breast 6.88% | SF-539 CNS 8.74% | UACC-257 melanoma -11.6%
inactive: NCI-H322M lung 111% | HOP-62 NSCLC 27% | NCI-H460 lung 16.9% | A549/ATCC NSCLC 76.4% | 786-0 renal 42.7% | K-562 leukemia 18.8% | MALME-3M melanoma 48.5% | RXF 393 renal 29.1% | SF-268 CNS 18.3% | SF-295 CNS 14% | M14 melanoma 30.3%

COc1ccc(-c2cn(-c3ccc(Cl)cc3)c(SCC(=O)c3ccc([N+](=O)[O-])cc3)n2)cc1
inactive: NCI-H23 lung 86.9% | NCI-H322M lung 81.1% | HOP-62 NSCLC 50.4% | NCI-H460 lung 91.5% | HOP-92 NSCLC 28% | NCI-H522 lung 70.7% | A549/ATCC NSCLC 101% | 786-0 renal 52.9% | COLO 205 colon 110% | DU-145 prostate 102% | K-562 leukemia 102% | MALME-3M melanoma 87.9% | MDA-MB-231 breast 80% | RXF 393 renal 54.1% | SF-268 CNS 73.1% | SF-295 CNS 75.3% | SF-539 CNS 82.5% | UACC-257 melanoma 99.6% | M14 melanoma 92.4%
